Test [1] is described as follows: qHTS for Inhibitors of the Functional Ribonucleoprotein Complex (vRNP) of Lassa (LASV) Arenavirus: LASV Primary Screen - GLuc reporter signal (AID 1347082; calls by dose curve; tested in HEK293 reporter line; further: nearly all actives have a fitted effect of over 60% in size; further: potency means the concentration at half of the fitted maximal effect; on activity change, negative = inhibition: on the % scale 0 is the no-effect control and ±100 the full control effect).
Test [2] can be described thus: qHTS for Inhibitors of the Functional Ribonucleoprotein Complex (vRNP) of Lassa (LASV) Arenavirus: Viability assay - alamar blue signal for LASV Primary Screen (AID 1347083; calls by dose curve; tested in HEK293 reporter line; further: nearly all actives have a fitted effect of over 80% in size; further: potency means the concentration at half of the fitted maximal effect; on activity change, negative = reduced viability: on the % scale 0 is the no-effect control and ±100 the full control effect).
A short description of test [3]: qHTS for Inhibitors of the Functional Ribonucleoprotein Complex (vRNP) of Lymphocytic Choriomeningitis Arenaviruses (LCMV): Viability assay - alamar blue signal for LCMV Primary Screen (AID 1347085; calls by dose curve; tested in HEK293 reporter line; further: nearly all actives have a fitted effect of over 80% in size; further: potency means the concentration at half of the fitted maximal effect; on activity change, negative = lower viability: on the % scale 0 is the no-effect control and ±100 the full control effect). Background: Quantitative high-throughput screening tests each substance at several concentrations.
Test [4] deals with Nucleoprotein (Lymphocytic choriomeningitis virus (strain Armstrong)) (UniProt P09992). The experiment in a line: qHTS for Inhibitors of the Functional Ribonucleoprotein Complex (vRNP) of Lymphocytic Choriomeningitis Arenaviruses (LCMV): LCMV Primary Screen - GLuc reporter signal (AID 1347086). Further: nearly all actives have a fitted effect of over 70% in size. Further: potency means the concentration at half of the fitted maximal effect. On activity change, negative = inhibition: on the % scale 0 is the no-effect control and ±100 the full control effect.
Sequence of Nucleoprotein (Lymphocytic choriomeningitis virus (strain Armstrong)) (P09992 whole entry, looked up): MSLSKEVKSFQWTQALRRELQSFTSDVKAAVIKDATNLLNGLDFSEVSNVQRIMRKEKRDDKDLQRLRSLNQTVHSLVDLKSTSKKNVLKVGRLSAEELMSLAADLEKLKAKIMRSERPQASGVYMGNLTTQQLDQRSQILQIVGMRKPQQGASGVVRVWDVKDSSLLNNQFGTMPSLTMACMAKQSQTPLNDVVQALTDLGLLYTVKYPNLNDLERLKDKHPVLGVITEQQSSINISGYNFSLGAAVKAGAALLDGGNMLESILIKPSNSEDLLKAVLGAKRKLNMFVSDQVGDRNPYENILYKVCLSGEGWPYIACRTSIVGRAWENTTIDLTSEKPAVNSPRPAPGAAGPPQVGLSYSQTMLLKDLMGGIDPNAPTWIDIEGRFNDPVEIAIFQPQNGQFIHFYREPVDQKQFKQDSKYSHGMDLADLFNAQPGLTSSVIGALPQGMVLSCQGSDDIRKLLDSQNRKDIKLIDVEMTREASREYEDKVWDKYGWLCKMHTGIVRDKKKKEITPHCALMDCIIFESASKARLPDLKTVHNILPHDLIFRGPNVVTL
A short description of test [5]: Primary qHTS for inhibitors of SARS-S pseudo-typed particle cell entry (AID 1479145). Further: nearly all actives have a fitted effect of over 45% in size.
Test [6] in a line: Primary qHTS for Huh7 cytotoxicity: counterscreen for inhibitors of MERS-S pseudotyped particle cell entry (AID 1479147). To be noted: outcome: dose series up to 57.1 µM unless noted.
Test [7] in a line: Primary qHTS for inhibitors of MERS-S pseudo-typed particle cell entry (AID 1479149). Further: nearly all actives have a fitted effect of over 60% in size. Further: potency means the concentration at half of the fitted maximal effect.
A short description of test [8]: Primary qHTS for Vero E6 cytotoxicity: counterscreen for inhibitors of SARS-S pseudo-typed particle cell entry (AID 1479150). As to conditions: outcome: dose series up to 57.1 µM unless noted.
The nature of test [9]: Cytotoxicity counterscreen for inhibitors of SARS-CoV-2 cell entry (AID 1645845). Further: nearly all actives have a fitted effect of over 50% in size. The procedure, abridged: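 ATP-content luminescence (ATPLite 1step, 15 min RT) read after 48 h compound exposure of Expi293F cells stably expressing human ACE2; normalized to cells-only wells and media-only wells.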
(In general: Counterscreens check selectivity or assay interference.)

Test [10] can be described thus: Confirmatory qHTS to identify inhibitors of SARS-CoV-2 cell entry (AID 1645844). Further: potency means the concentration at half of the fitted maximal effect; nearly all actives have a fitted effect of over 45% in size. The procedure, abridged:
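Luminescence entry read-out after 48 h: spike-pseudotyped MLV particles (Wuhan-Hu-1, 19-aa C-terminal truncation) added to compound-pretreated (1 h) HEK293-ACE2 cells; Data were normalised to bald PP and spike PP wells.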

The nature of test [11]: Primary qHTS to identify inhibitors of SARS-CoV-2 cell entry (AID 1645846). Further: nearly all actives have a fitted effect of over 45% in size. To be noted: activity change, negative = inhibition: at 57.1 µM (top of the series) unless noted. The essentials:
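Entry measured by luciferase signal 48 h after adding SARS-CoV-2-S pseudotyped MLV particles to HEK293-ACE2 cells preincubated 1 h with compounds. Normalisation: bald particles and spike particles.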

A short description of test [12]: VSVG counterscreen qHTS to identify inhibitors of SARS-CoV-2 cell entry (AID 1645847). Further: potency means the concentration at half of the fitted maximal effect; nearly all actives have a fitted effect of over 65% in size. The procedure, abridged: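 Luminescence read after 48 h infection at 37 C with VSV-G-pseudotyped MLV particles, following 1 h compound exposure of Expi293F cells stably expressing human ACE2; scaled between bald particle and VSV-G particle wells.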
The nature of test [13]: qHTS for inhibitors of Rabies Virus screened against the NCATS CANVASS Library (AID 1347402). Further: 0% is about no effect.
The test system of test [14] is Zika virus NS2B-NS3 protease. The experiment in a line: Primary screen GU AMC qHTS for Zika virus inhibitors (AID 1347154; active means well fitted curve in the direction sought with a large enough effect; an effect the other way counts as inactive or inconclusive;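 further: 0% = no-inhibitor control and -100% = no-enzyme control; nearly all actives have a fitted effect of over 70% in size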). The procedure, abridged: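 Fluorogenic AMC-substrate cleavage by noncovalent NS2B-NS3 protease complex (25 nM, pH 8.0 Tris buffer with Tween 20) followed for 15 minutes at room temperature (~20% conversion). Percent inhibition from ex340/em450 signal change, fitted by 4-parameter Hill equation.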

Test [15] in a line: Inducers of the Endoplasmic Reticulum Stress Response (ERSR) in human glioma: Validation (AID 504836; active means well fitted curve in the direction sought with a large enough effect; an effect the other way counts as inactive or inconclusive; further: 0% is about no effect). The procedure, abridged:
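ERSR induction read as luciferase luminescence (Bright-Glo, 10 min at room temperature) in stably transfected human U87-MG glioma cells exposed to compounds for 16 h, using GRP78 as sensor.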

Test [16] deals with Alpha-galactosidase (Coffea arabica) (UniProt Q42656). The experiment in a line: Counterscreen for Glucocerebrosidase Inhibitors: qHTS Assay for Coffee Bean alpha-Galactosidase at pH 4.5 (AID 957; active means well fitted curve in the direction sought with a large enough effect; an effect the other way counts as inactive or inconclusive;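 further: plate controls were enzyme alone for no effect and no enzyme for full effect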). The procedure, abridged: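 Fluorogenic qHTS at pH 4.5 (citrate buffer with Tween-20): 2 nM enzyme, 80 uM 4-MU-alpha-galactoside substrate, compound titrated 0.7 nM to 77 uM, 20 min room temperature. Glycine/NaOH stop; 4-MU read Ex 365/Em 440; Hill-equation AC50 against no-enzyme and enzyme controls.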
Sequence of Alpha-galactosidase (Coffea arabica) (Q42656 whole entry, looked up): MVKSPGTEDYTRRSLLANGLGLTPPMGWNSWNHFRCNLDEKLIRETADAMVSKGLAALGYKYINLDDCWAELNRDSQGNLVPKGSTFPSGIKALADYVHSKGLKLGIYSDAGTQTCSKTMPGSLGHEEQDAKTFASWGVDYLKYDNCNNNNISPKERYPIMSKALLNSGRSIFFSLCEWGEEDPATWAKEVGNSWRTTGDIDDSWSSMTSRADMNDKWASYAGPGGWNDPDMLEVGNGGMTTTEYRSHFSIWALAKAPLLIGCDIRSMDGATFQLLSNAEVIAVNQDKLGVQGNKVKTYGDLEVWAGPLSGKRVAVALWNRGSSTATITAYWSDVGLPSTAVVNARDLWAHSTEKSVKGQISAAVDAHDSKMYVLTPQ

For test [17] the target is unchanged. The experiment in a line: Counterscreen for Glucocerebrosidase Inhibitors: qHTS Assay for Coffee Bean alpha-Galactosidase at pH 5.9 (AID 998; active means well fitted curve in the direction sought with a large enough effect; an effect the other way counts as inactive or inconclusive;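 further: plate controls were uninhibited enzyme for no effect and no-enzyme basal signal for full effect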). The essentials:
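Fluorogenic 4-MU substrate hydrolysis, 80 uM substrate and 2 nM coffee bean alpha-galactosidase, pH 5.9 citrate buffer, 20 min at room temperature, then NaOH/glycine stop. Titration 0.7 nM–77 uM, normalized to no-enzyme and enzyme controls, AC50 via Hill equation.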

Values joined by “and” are separate entries in the source; they are usually repeats but may differ in a detail not shown here. Equal values may be shown once. Results filed as inconclusive are left out. Active and inactive are the calls of the source. Unless noted, the call rests on the fitted dose curve.

Regarding `C[C@@H](O)[C@H]1C(=O)N2C(C(=O)OCOC(=O)C(C)(C)C)=C(SC3CN(C4=NCCS4)C3)[C@H](C)[C@H]12`, the Potency result in test [1], in [2], in [3], in test [4], in [5] and in [7] was “inactive” each time. Besides, the Potency entry in test [9] is “inactive”. In addition, the compound was classed as inactive in test [6] and in [8].
Turning to `CO[C@H]1C(=O)[C@]2(C)[C@@H](OC)C[C@H]3OC[C@@]3(OC(C)=O)[C@H]2[C@H](OC(=O)c2ccccc2)[C@]2(O)C[C@H](OC(=O)[C@H](O)[C@@H](NC(=O)OC(C)(C)C)c3ccccc3)C(C)=C1C2(C)C`, the Potency entry in test [1], in test [2], in test [3], in [4], in test [5] and in [7] was “inactive” each time. Besides, in test [9], the Potency entry was “inactive”. Besides, the call in [6] and in test [8] was inactive. Further, the Potency in test [10] was 48.2 nM (active); in test [12], 136 nM (active). Moreover, the activity change, negative = inhibition in test [11] is -81.7%.
Regarding `Cc1cc(O)c2c(c1)O[C@@]1(C)CC[C@H]3C(C)(C)CCCC34CO[C@@H]2[C@H]41` (some centres not stated), the Potency entry in [1], in test [2], in [3], in test [4], in test [5] and in test [7] was “inactive” throughout. In addition, the Potency result in test [9] is “inactive”. Moreover, the call in test [6] and in test [8] was inactive. Besides, the activity change, negative = inhibition in [11] is -25.2%.
As for `O=c1c(O)c(-c2ccc(O)c(O)c2)oc2cc(O)ccc12`, the Potency result in [1], in [2], in test [3], in test [4] and in test [9] was “inactive” each time. In addition, the call in test [13] was inactive.
For the compound `C/C=C(/C)C(=O)OC1Cc2c(ccc3ccc(=O)oc23)OC1(C)C` (configuration not stated), the Potency result in test [1], in test [2], in test [3] and in test [4] was “inactive” throughout.
Consider `COc1cc2oc3ccccc3c(=O)c2cc1OC`, for which the Potency result in test [1], in [2], in [3] and in [4] was “inactive” each time. Besides, the outcome in test [13] was inactive.
Turning to `CNCC(N)C(=O)O` (configuration not stated), the Potency result in [1], in test [2], in test [3], in test [4] and in test [14] was “inactive” in each case.
Consider `CC(CC=O)CCCC(C)(C)O` (configuration not stated), for which the Potency entry in [1], in test [2], in [3], in test [4], in test [5] and in [7] was “inactive” each time. In test [9], the Potency entry was “inactive”. Further, the result in test [6] and in test [8] was inactive. Further, in test [11], the activity change, negative = inhibition is -11.7%.
Regarding `CO/N=C(\C(=O)N[C@@H]1C(=O)N2C(C(=O)O)=C(COC(C)=O)CS[C@H]12)c1csc(N)n1`, the call in [15], in test [6] and in test [8] was inactive. Besides, the Potency entry in [1], in test [2], in test [3], in test [4], in test [5] and in test [7] was “inactive” throughout. Further, the Potency result in test [9] and in test [11] was “inactive” each time.
Take `CCOC(=O)[C@@H](N)Cc1ccc(-c2cc(O[C@H](c3ccc(Cl)cc3-n3ccc(C)n3)C(F)(F)F)nc(N)n2)cc1`: the Potency entry in test [1], in test [2], in test [3], in [4], in test [5] and in test [7] was “inactive” throughout. The Potency entry in test [9] was “inactive”. The compound was classed as inactive in [6] and in test [8]. Further, the Potency in test [12] was 19200 nM (active).
Consider `COc1ccc(CC2c3cc(OC)c(OC)cc3CC[N+]2(C)CCC(=O)OCCCCCOC(=O)CC[N+]2(C)CCc3cc(OC)c(OC)cc3C2Cc2ccc(OC)c(OC)c2)cc1OC` (configuration not stated), for which the activity change, negative = inhibition is -1.71% [at 11.5 µM] (inactive) in test [1]; -0.768% [at 11.5 µM] (inactive) in [4]; -27% and -4% in [11]. Besides, the activity change, negative = reduced viability in [2] was -21.5% [at 11.5 µM] (inactive). The activity change, negative = lower viability in test [3] was 2.32% [at 11.5 µM] (inactive). The Potency entry in [5], in [7] and in test [9] was “inactive” in each case. Further, the call in [6] was inactive.
Turning to `CC(C=CC=C(C)C=CC1=C(C)CCCC1(C)C)=CC=CC=C(C)C=CC=C(C)C=CC1=C(C)CCCC1(C)C`, the Potency result in test [1], in [2], in test [3] and in test [4] was “inactive” each time. Further, the outcome in test [5] is “inactive [at 0.573 µM]”; in test [6], “inactive [at 0.573 µM]”; in [7], “inactive [at 0.573 µM]”; in [9], “inactive [at 0.702 µM]”. Also, the activity change, negative = cytotoxicity in test [8] is 0.415% [at 0.573 µM] (inactive). In addition, in test [11], the activity change, negative = inhibition is -7.48% [at 0.702 µM].
For the compound `CCCCCCCC(=O)O`, the Potency entry in [1], in test [2], in [3], in [4], in [5] and in test [7] was “inactive” in each case. In addition, the Potency entry in test [9] is “inactive”. For the same compound, the call in [6] and in [8] was inactive. In [11], the activity change, negative = inhibition was determined as 1.02%.
`Cc1cn([C@@H]2C[C@@H](O)[C@H](CO)O2)c(=O)[nH]c1=O`: the Potency entry in [1], in test [2], in [3], in test [4], in test [5] and in test [7] was “inactive” throughout. The Potency entry in test [9] was “inactive”. Moreover, the compound was classed as inactive in test [6] and in test [8]. The activity change, negative = inhibition in [11] is -18% and -32.2%.
`CCCC1O[C@@H]2C[C@H]3[C@@H]4CCC5=CC(=O)C=C[C@]5(C)[C@H]4[C@@H](O)C[C@]3(C)[C@]2(C(=O)CO)O1` (some centres not stated): the outcome in [16], in [17], in test [15], in test [6] and in test [8] was inactive. Further, the Potency result in [1], in test [2], in test [3], in [4], in [5] and in [7] was “inactive” each time. Moreover, the Potency entry in test [9] is “inactive”. In addition, in [11], the activity change, negative = inhibition was -23.4%.
For the compound `O=C1CCC(C(=O)O)N1` (configuration not stated), the Potency result in [1], in [2], in test [3], in test [4], in test [5] and in test [7] was “inactive” in each case. In addition, in [9], the Potency result was “inactive”. For the same compound, the compound was called inactive in [6] and in [8]. In [11], the activity change, negative = inhibition is -17.5%.
Take `COc1c(OCCCN2CCOCC2)ccc2c3n(c(=NC(=O)c4cnc(N)nc4)nc12)CCN3`: the Potency in test [1] was 1500 nM (active); in test [2] it was 298 nM (active); in test [3], 1060 nM (active); in [4], 2980 nM (active); in test [7] it was 3550 nM (active); in [10] it was 312 nM (active). In addition, the Potency in test [12] is 2780 nM (active). Moreover, the activity change, negative = cytotoxicity in test [6] was 3.49% [at 11.4 µM] (inactive); in test [8] it was -14.8% [at 11.4 µM] (inactive).
As for `NC[C@H]1O[C@H](O[C@H]2[C@@H](O)[C@@H](O[C@H]3O[C@H](CO)[C@@H](O)[C@H](N)[C@@H]3O)[C@H](N)C[C@@H]2N)[C@H](N)C[C@H]1O`, the Potency entry in test [1], in [2], in [3] and in test [4] was “inactive” throughout. Besides, the activity change, negative = inhibition was -1.32% [at 11.4 µM] (inactive) in test [5] and -15.5% [at 11.3 µM] in test [11]. In addition, the outcome in test [6] is “inactive [at 11.4 µM]”; in [7] it was “inactive [at 11.4 µM]”; in test [8], “inactive [at 11.4 µM]”; in test [9], “inactive [at 11.3 µM]”.
For `Nc1ncnc2c1ncn2[C@@H]1O[C@H](COP(=O)(O)OP(=O)(O)OP(=O)(O)O)[C@@H](O)[C@H]1O`, the Potency result in test [1], in test [2], in test [3] and in [4] was “inactive” throughout. In addition, the outcome in test [5] was “inactive [at 0.573 µM]”. For the same compound, the activity change, negative = cytotoxicity in test [6] is -18.7% [at 0.573 µM] (inactive); in test [8], -8.27% [at 0.573 µM] (inactive); in [9] it was -13.7% [at 0.702 µM] (inactive). For the same compound, in test [7], the activity change, negative = inhibition was -11.5% [at 0.573 µM] (inactive).

The values are drawn from PubChem BioAssay (NCATS).
